Activity calls are given as the source filed them.
Note: test concentration not given here.

The nature of the first assay: JC-1 mitochondrial signal, unstimulated adipocytes – cell-based, JC-1 fluorescence, 3T3-L1 adipocytes, 24 h, 100 nL compound, profiling panel (AID 1168). The settings on record: JC-1 mitochondrial fluorescence, higher = more signal, called active from +8 up or from −8 down.
As to `CC(C)=CCCC(C)=CC(O)C1C=CC2C(=O)N(c3ccccc3)C(=O)C2N1Nc1ccccc1` (configuration not stated), the z-score was 0.224 (inactive).
The same measure, in the same setting: the same measure for `COC(=O)[C@@]1(Cc2ccc(OC)cc2)[C@H]2c3cc(C(=O)N4CCCC4)n(CCc4c[nH]c5cc(F)ccc45)c3C[C@H]2CN1C(=O)c1ccccc1`: 0.492 (inactive); for `Cc1ccc(F)cc1S(=O)(=O)N[C@@H]1CCN(Cc2ccc(-c3ccccc3)cc2)C1`: -0.516 (inactive).
Same read-out and setting: the same measure for `COC(=O)[C@@]1(Cc2ccc(OC)cc2)[C@H]2c3cc(C(=O)N(C)C)n(Cc4c(OC)[nH]cc(C)c4=O)c3C[C@H]2CN1C(=O)c1ccccc1`: 0.274 (inactive).
Same read-out and setting: the figure for `[N-]=[N+]=Nc1ccccc1[C@H]1OC(c2ccc(OCCCO)cc2)=N[C@@]1(CCS(=O)(=O)c1ccccc1)C(=O)O` is -1.65 (inactive).
For the compound `COC(=O)c1ccc(C(O)C2C=CC3C(=O)N(C)C(=O)C3N2NC(=O)OC(C)(C)C)o1` (configuration not stated), the z-score is -0.429 (inactive).
Same read-out and setting: the same measure for `CC=CC(O)C1C=CC2C(=O)N(c3ccccc3)C(=O)C2N1Nc1ccc(C(C)C)cc1` (configuration not stated): -1.32 (inactive); for `O=C1C[C@@](C(=O)NC2CC2)(c2ccc([N+](=O)[O-])cc2)[C@@H](c2ccc(CO)cc2)N1CC12CC3CC(CC(C3)C1)C2`: -0.199 (inactive).
On the same count and under the same terms, the figure for `COc1ccc(C(O)C2C=CC3C(=O)N(C)C(=O)C3N2Nc2ccccc2)cc1OCc1ccccc1` (configuration not stated) is -0.989 (inactive); for `[N-]=[N+]=NCc1ccccc1C[C@@]1(C(=O)N2CCOCC2)N=C(c2ccc(OCCCO)cc2)O[C@@H]1c1ccccc1CN=[N+]=[N-]` it is 0.612 (inactive); for `CN1C(=O)C2C=CC(C(O)c3ccccn3)N(Nc3ccccc3)C2C1=O` (configuration not stated) it is -0.234 (inactive).
Same read-out and setting: the figure for `COc1ccc(C#Cc2ccc3c(c2)[C@]2(C(=O)N3)[C@H](c3ccc(O)cc3)N3[C@H](c4ccccc4)[C@H](c4ccccc4)OC(=O)[C@H]3[C@@H]2C(=O)N2CCCCCCC2)cc1` is 3.48 (inactive).
As for `O=C1OCCC=C[C@H]2OC34C=CCN(Cc5ccccc5)C(=O)[C@H]3N(CCCCCO)C(=O)[C@@H]4C12` (some centres not stated), the z-score is 0.498 (inactive).
Regarding `COC(=O)C(CC#Cc1ccc2c(c1)[C@]1(C(=O)N2)[C@H](C(=O)NC[C@H](O)c2ccccc2)[C@H]2C(=O)O[C@H](c3ccccc3)[C@H](c3ccccc3)N2[C@@H]1c1ccc(OCCO)cc1)C(=O)OC`, the z-score was 1.04 (inactive).
In the case of `COCCOC(=O)N1C(=O)[C@@]2(c3cc(C#CCNC(N)=O)ccc31)[C@H](c1ccc(O)cc1)N1[C@H](c3ccccc3)[C@H](c3ccccc3)OC(=O)[C@H]1[C@@H]2C(=O)NC[C@H](O)c1ccccc1`, the z-score was -0.563 (inactive).
On to `COC(=O)[C@@]1(Cc2ccccc2)[C@H]2c3cc(C(=O)N4CCCC4)n(Cc4ccc(C)o4)c3C[C@H]2CN1C(=O)c1ccccc1`, for which the z-score was -0.753 (inactive).
For the compound `COCC(=C=CC[C@H](O)c1ccc(OCCO)cc1)C[C@H](O)c1cc(Cl)cc(Cl)c1O`, the z-score is 0.138 (inactive).

A short description of a further assay: JC-1 mitochondrial signal, unstimulated myeloma cells – cell-based, JC-1 fluorescence, RPMI8226, 24 h, 100 nL compound, profiling panel (AID 1169). The settings on record: JC-1 mitochondrial potential fluorescence, higher = more signal.
Turning to `C=CCC(OC(C)=O)[C@@H]1[C@@H](N(Cc2ccc(-c3ccccc3)cc2)C(=O)Cc2ccc(OC)cc2)c2cc(OCCCO)ccc2N1C(=O)c1ccc2ccccc2n1` (some centres not stated), the z-score worked out at 0.651.
On the same count and under the same terms, the figure for `COc1ccc(C#Cc2ccc3c(c2)[C@]2(C(=O)N3)[C@H](C(=O)NC[C@H](O)c3ccccc3)[C@H]3C(=O)O[C@H](c4ccccc4)[C@H](c4ccccc4)N3[C@@H]2c2ccc(OCCO)cc2)cc1` is -1.04.
Still for that read-out and setting: the figure for `COCCOC(=O)N1C(=O)[C@@]2(c3cc(C#CC4(O)CCCCCC4)ccc31)[C@H](C(=O)N1CCCCCCC1)[C@H]1C(=O)O[C@H](c3ccccc3)[C@H](c3ccccc3)N1[C@@H]2c1ccccc1OCCO` is -0.658.
Still for that read-out and setting: the same measure for `COC(=O)c1ccc(OC)c(/C=C\CC(OC(C)=O)c2ccccc2)c1` (configuration not stated): -0.578; for `Cc1ccc([C@H]2C(C(=O)O)=C[C@@H](C)N2S(=O)(=O)c2ccc(C)cc2)cc1`: -0.187.
In turn, `NCCCCCCNC(=O)[C@H]1C[C@H]2C(=O)NCC(=O)N2[C@H]1c1cccc(OCCO)c1` came in with a z-score of -0.417.
Still for that read-out and setting: the same measure for `COc1ccc(CCN2C(=O)[C@@]3(Cc4ccccc42)c2ccccc2C(=O)N(Cc2ccccc2Cl)[C@H]3c2ccc(CO)cc2)cc1`: -0.316; for `C=CC[C@@H](OC(=O)Nc1ccc(OC)cc1)c1ccc(O)c2ccccc12`: -0.992.
On the same count and under the same terms, the same measure for `CC(C)C[C@@H]1NC(=O)[C@@H]2C[C@H](C(=O)NCCCCCC[N+](C)(C)C)[C@H](c3ccc(O)cc3)N2C1=O`: -0.815; for `O=C1C=CC(=O)[C@@H]2CC(COc3ccccc3)=C3[C@@H](CCc4ccccc4)OB(O)C[C@@H]3[C@H]12`: -1.01; for `CN(C)CCCCNC(=O)[C@H]1C[C@H]2C(=O)N[C@@H](Cc3ccccc3)C(=O)N2[C@H]1c1ccc(O)cc1`: -0.136.
For `CCCC[C@H]1OB(O)C[C@H]2C1=C(C)C[C@H]1C(=O)N(Cc3ccccc3)C(=O)[C@H]12`, the z-score is -0.333.
With `C=C[C@@H](COC(C)=O)N(Cc1ccc([N+](=O)[O-])cc1)S(=O)(=O)c1ccc(Br)cc1`, the z-score turned out to be 0.667.
Same read-out and setting: the same measure for `COc1ccc([Si](C)(C)[C@@H]2[C@@H](CCn3cc([C@H](O)c4ccccc4)nn3)O[C@]3(C(=O)N(Cc4ccc(N5C(=O)c6cccc7cccc5c67)cc4)c4ccccc43)[C@H]2C)cc1`: -0.964; for `CC(C)(C)OC(=O)CC[C@@]1(C(=O)NCCN2CCOCC2)N=C(c2ccc(OCCCO)cc2)O[C@@H]1c1ccccc1`: -0.707; for `O=C1O[C@@H](c2ccccc2)[C@@H](c2ccccc2)N2[C@@H](c3ccccc3OCCO)[C@]3(C(=O)Nc4ccc(C#CC5(O)CCCCCC5)cc43)[C@@H](C(=O)Nc3nc4ccccc4s3)[C@H]12`: -0.863.
Same read-out and setting: the same measure for `COCCOC(=O)N1C(=O)[C@@]2(c3cc(C#CCNC(N)=O)ccc31)[C@H](c1ccc(OCCO)cc1)N1[C@H](c3ccccc3)[C@H](c3ccccc3)OC(=O)[C@H]1[C@@H]2C(=O)N1CCc2cc(OC)c(OC)cc2C1`: -0.489.
Same read-out and setting: the same measure for `CCOC(=O)C[C@H]1[C@H](OC(=O)c2ccc(C(=O)c3ccccc3)cc2)[C@@H](NC(=O)C2CCCCC2)c2cc(OCCCO)ccc2N1C(=O)c1ccccc1`: 0.0249; for `CC(C)=CCCC(C)=CC(O)C1C=CC2C(=O)N(c3ccccc3)C(=O)C2N1Nc1ccccc1` (configuration not stated): -0.222.
Turning to `COC(=O)[C@@]1(Cc2ccc(OC)cc2)[C@H]2c3cc(C(=O)N4CCCC4)n(CCc4c[nH]c5cc(F)ccc45)c3C[C@H]2CN1C(=O)c1ccccc1`, the z-score is -0.304.
Same read-out and setting: the figure for `Cc1ccc(F)cc1S(=O)(=O)N[C@@H]1CCN(Cc2ccc(-c3ccccc3)cc2)C1` is -0.69; for `COC(=O)[C@@]1(Cc2ccc(OC)cc2)[C@H]2c3cc(C(=O)N(C)C)n(Cc4c(OC)[nH]cc(C)c4=O)c3C[C@H]2CN1C(=O)c1ccccc1` it is -0.213.
The compound `[N-]=[N+]=Nc1ccccc1[C@H]1OC(c2ccc(OCCCO)cc2)=N[C@@]1(CCS(=O)(=O)c1ccccc1)C(=O)O` displayed a z-score of 0.0104.
The same measure, in the same setting: the figure for `COC(=O)c1ccc(C(O)C2C=CC3C(=O)N(C)C(=O)C3N2NC(=O)OC(C)(C)C)o1` (configuration not stated) is -0.535; for `CC=CC(O)C1C=CC2C(=O)N(c3ccccc3)C(=O)C2N1Nc1ccc(C(C)C)cc1` (configuration not stated) it is -0.467.
On the same count and under the same terms, the same measure for `O=C1C[C@@](C(=O)NC2CC2)(c2ccc([N+](=O)[O-])cc2)[C@@H](c2ccc(CO)cc2)N1CC12CC3CC(CC(C3)C1)C2`: -0.507.
With `COc1ccc(C(O)C2C=CC3C(=O)N(C)C(=O)C3N2Nc2ccccc2)cc1OCc1ccccc1` (configuration not stated), the z-score was found to be 0.324.
In turn, `[N-]=[N+]=NCc1ccccc1C[C@@]1(C(=O)N2CCOCC2)N=C(c2ccc(OCCCO)cc2)O[C@@H]1c1ccccc1CN=[N+]=[N-]` gave a z-score of -0.997.
For the compound `CN1C(=O)C2C=CC(C(O)c3ccccn3)N(Nc3ccccc3)C2C1=O` (configuration not stated), the z-score is 0.184.
`COc1ccc(C#Cc2ccc3c(c2)[C@]2(C(=O)N3)[C@H](c3ccc(O)cc3)N3[C@H](c4ccccc4)[C@H](c4ccccc4)OC(=O)[C@H]3[C@@H]2C(=O)N2CCCCCCC2)cc1` registered a z-score of -0.538.
On the same count and under the same terms, the figure for `O=C1OCCC=C[C@H]2OC34C=CCN(Cc5ccccc5)C(=O)[C@H]3N(CCCCCO)C(=O)[C@@H]4C12` (some centres not stated) is 0.231; for `COC(=O)C(CC#Cc1ccc2c(c1)[C@]1(C(=O)N2)[C@H](C(=O)NC[C@H](O)c2ccccc2)[C@H]2C(=O)O[C@H](c3ccccc3)[C@H](c3ccccc3)N2[C@@H]1c1ccc(OCCO)cc1)C(=O)OC` it is -0.94; for `COCCOC(=O)N1C(=O)[C@@]2(c3cc(C#CCNC(N)=O)ccc31)[C@H](c1ccc(O)cc1)N1[C@H](c3ccccc3)[C@H](c3ccccc3)OC(=O)[C@H]1[C@@H]2C(=O)NC[C@H](O)c1ccccc1` it is 0.326.
Still for that read-out and setting: the figure for `COC(=O)[C@@]1(Cc2ccccc2)[C@H]2c3cc(C(=O)N4CCCC4)n(Cc4ccc(C)o4)c3C[C@H]2CN1C(=O)c1ccccc1` is -1.02; for `COCC(=C=CC[C@H](O)c1ccc(OCCO)cc1)C[C@H](O)c1cc(Cl)cc(Cl)c1O` it is 0.04.

These data come from PubChem BioAssay.
